For 83 compounds, inhibition results are on record in PubChem BioAssay AID434973 (Sanford-Burnham Center for Chemical Genomics, 2010).

Among all 330,000 compounds or so, about 4,900 (1.5%) were called active. For the sample, actives were picked, then their nearest neighbours and some compounds at random. Unmarked numbers belong to inactive results.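 How the source made its calls: active means inhibition above about 50% at the single test dose (limit read from the data); inactive means the rest.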

The assay has as its target Sentrin-specific protease 7 (Homo sapiens) (UniProt Q9BQF6). As to the kind of experiment: blockers of human SENP7 peptidase activity – biochemical, luminescence, uHTS, primary screen (AID 434973).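 Further: plate controls were DMSO with enzyme for no effect and no enzyme buffer wells for full effect.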 The note with it: recombinant SENP7, Z-RLRGG-aminoluciferin luminescence, 40 min; at 5 µM; stronger effect = higher value.
With `CC(C)Oc1ccc(Oc2ccc(C(F)(F)F)cn2)cc1`, the inhibition was -3.04%.
As to `CN(C)c1ccc(/C=C/C(=O)c2ccc(O)cc2)cc1[N+](=O)[O-]`, the inhibition is -14.8%.
In the case of `CCOc1ccc(NC(=O)COC(=O)C2CCC(=O)N2)c([N+](=O)[O-])c1` (stereo not drawn), the inhibition is -6.28%.
Take `Cc1cccc(NC(=O)CSCC(=O)Nc2nnc(C3CC3)s2)c1`: the inhibition was 4.12%.
The result for `O=C1CN(C(=O)COC(=O)/C=C/c2ccc(F)cc2)c2ccccc2N1` reads -6.02%; that for `Cc1ccc(OC(=O)c2cc3ccccc3o2)cc1`, 80.7% (active); that for `O=C(N/N=C/c1cccc(O)c1)c1cc2c(ccc3ccccc32)o1`, -13.1%.
Regarding `CCC(=O)Nc1ccc(C(=O)Nc2cccc(OC)c2)cc1`, the inhibition is 56.2% (active).
For the compound `O=C(c1ccccc1F)N(Cc1ccccc1)Cc1ccccc1`, the inhibition was -9.2%.
In the case of `COc1ccc(NC(=O)c2sccc2SCC#N)cc1`, the inhibition was 7.98%.
Turning to `Cc1ccc(-n2ncc3c(Nc4cccc(C(=O)O)c4)ncnc32)cc1`, the inhibition was 92.6% (active).
As for `CN(Cc1ccc(F)cc1Cl)S(=O)(=O)c1cccs1`, the inhibition is -5.99%.
The result for `CCN(CC)C(=O)Cn1cc(S(=O)(=O)CC(=O)NCc2ccc3c(c2)OCO3)c2ccccc21` reads -2.79%; that for `Cc1ccn2c(=O)c(C(=O)NCCC3=CCCCC3)c(O)nc2c1`, 9.74%; that for `O=C(Nc1cccc([N+](=O)[O-])c1)c1ccc2c(c1)OCO2`, 66.9% (active).
To `CCCCn1c(N)c(N(CCC(C)C)C(=O)CC2OC(=O)c3ccccc32)c(=O)[nH]c1=O` (stereo not drawn) belongs 0.323%; to `c1ccc2sc(NN=C3CCCC3)nc2c1`, 82.2% (active).
To `COCOc1cc(O)c(C(=O)/C=C/c2ccc(OCOC)c(OCOC)c2)c(OCOC)c1` belongs 6.61%; to `CC(=NCc1ccco1)c1c(C(F)(F)F)[nH]n(-c2nc3ccccc3s2)c1=O`, 98.9% (active); to `COc1cccc(NC(=O)CCNS(=O)(=O)c2ccc3c(c2)oc(=O)n3C)c1`, 7.4%.
Regarding `CC(=O)Nc1ccc(S(=O)(=O)Nc2cc(C)cn(Cc3ccc(C)cc3)c2=O)cc1`, the inhibition is 2.97%.
As for `O=C(Nc1cccc(-c2nnc(-c3ccccc3)o2)c1)C1CCCO1` (stereo not drawn), the inhibition was 1.95%.
The result for `O=C1c2ccccc2NC(c2ccccn2)N1NS(=O)(=O)c1ccccc1` (stereo not drawn) reads 0.965%; that for `OC(CNC1CCCC1)COc1ccc(F)cc1` (stereo not drawn), 7.04%; that for `CNc1[nH]ncc1[N+](=O)[O-]`, 3.45%.
For `Cc1nc2ccc(C(=O)N/N=C/c3ccc(O)cc3)cc2[nH]1`, the inhibition is 0.319%.
Take `Cc1ccc(NC(=O)NC(=O)c2ccccc2)cc1F`: the inhibition is 23.1%.
Take `C(=N/Nc1cc(N2CCOCC2)nc(N2CCOCC2)n1)/c1ccccc1`: the inhibition is 31.9%.
For the compound `CC(OC(=O)c1ccc2ccccc2n1)C(=O)c1ccccc1` (stereo not drawn), the inhibition is 55.8% (active).
Take `COc1ccc(CC(=O)OC(C)C(=O)Nc2ccc(S(N)(=O)=O)cc2)cc1` (stereo not drawn): the inhibition was 0.778%.
`COc1ccccc1C(=O)NNC(=O)c1ccc(NC(=O)c2ccccc2)cc1`: the inhibition is 11.6%.
`COc1ccc2nc(NC(=O)[C@@H]3CCCN3C(=O)c3cccs3)sc2c1`: the inhibition was -10%.
As for `CC(=O)Nc1ccc(S(=O)(=O)NCC2CCC(C(=O)NCCc3ccccc3)CC2)cc1` (stereo not drawn), the inhibition is 2.3%.
In the case of `CC(C)c1ccc(NC(=O)CCN2C(=O)c3ccc([N+](=O)[O-])cc3C2=O)cc1`, the inhibition was -0.0494%.
As for `CC(Sc1sc(=S)sc1SC(C)C(=O)O)C(=O)O` (stereo not drawn), the inhibition is -0.431%.
Take `COc1cccc(NC(=O)CN(C)CC(=O)Nc2ccc3c(c2)CCC3)c1`: the inhibition was 10.1%.
`Cn1c(N)c(C(=O)COC(=O)C23CC4CC(CC(C4)C2)C3)c(=O)n(C)c1=O`: the inhibition is -1.02%.
To `O=[N+]([O-])c1c(NCCO)cc(Sc2nc3ccccc3s2)c2nonc12` belongs 79.2% (active).
As to `Brc1ccc(-c2noc(-c3ccccc3)n2)o1`, the inhibition is 88.5% (active).
To `CC(C)(C)c1ccc(/C=C/C(=O)NC2CCS(=O)(=O)C2)cc1` (stereo not drawn) belongs 5.24%; to `Cc1ccc(N/C=C/C(=O)c2ccccc2)cc1C`, 91.8% (active).
As to `O=C(CCc1nc2sc3c(c2c(=O)[nH]1)CCCC3)NCC(=O)Nc1ccccc1Br`, the inhibition is 2.2%.
Regarding `Cc1ccc(-n2[nH]c(C)c(/C=N/NC(=O)c3cccc([N+](=O)[O-])c3)c2=O)cc1C`, the inhibition was -1.05%.
With `C=CCOc1ccc(/C=C2\SC(=S)N(CCC(=O)O)C2=O)cc1`, the inhibition was 98.9% (active).
With `CC[C@]1(C(=O)OC)[C@H]2C(=O)N(C)C(=O)[C@H]2[C@H]2CN(C)C(=NCc3ccccc3)N21`, the inhibition was 0.164%.
For `O=C(O)c1ccc(N=NN2CCOCC2)cc1`, the inhibition is -2.47%.
To `O=C(/C=C/NCc1ccc(F)cc1)c1ccccc1` belongs 7.34%; to `Cc1cnc(C(=O)N2CCCC(N3CCN(c4ccccc4F)CC3)C2)cn1` (stereo not drawn), -6.9%.
On to `CC1=NNC(=O)C1CCC(=O)N/N=C(\C)c1ccc(Cl)cc1` (stereo not drawn), for which the inhibition was 0.851%.
Turning to `C/C(=N\NC(=O)c1ccccc1F)c1ccccn1`, the inhibition was 64.2% (active).
As for `O=C1COc2ccc(C(=O)COC(=O)CCOc3ccccc3)cc2N1`, the inhibition was 7.4%.
As for `COc1ccc(S(=O)(=O)N2CCN(c3cnccn3)CC2)cc1`, the inhibition was 4.46%.
With `COc1cccc(-c2nnc(SCCOc3ccc4c(C)cc(=O)oc4c3)o2)c1`, the inhibition is 7.33%.
`Cc1[nH]n(-c2ccccc2)c(=O)c1N=Nc1ccccc1C(=O)N1CCCCC1`: the inhibition was 0.644%.
On to `O=C(Nc1cc(=O)[nH]c2ncnn12)c1ccccc1Cl`, for which the inhibition was 10.9%.
For `COc1ccccc1N=Cc1c(O)c2ccccc2oc1=O`, the inhibition is 88% (active).
On to `O=C(CSC(=S)N1CCOCC1)c1cc(Br)cc(Br)c1O`, for which the inhibition is 1.34%.
To `O=C(COC(=O)/C=C/c1cccc(Cl)c1)NCc1cccs1` belongs 15%; to `CCOC(=O)CSc1nnc(NC(=O)C2CC(=O)N(c3ccc(F)cc3)C2)s1` (stereo not drawn), -6.57%.
To `CC(C)(C)NS(=O)(=O)c1ccc(NC(=O)C2CCCO2)cc1` (stereo not drawn) belongs 3.51%; to `OCCC1CN(Cc2cccc(O)c2)CCN1CCc1ccccc1` (stereo not drawn), -3.9%.
Take `CN(C)c1ccc(-c2nnc(-c3cccnc3)o2)cc1`: the inhibition is 8.14%.
Consider `CCOC(=O)N1CCN(C(=O)COc2ccc3oc4c(c3c2)CCCC4)CC1`, for which the inhibition is -3.39%.
In the case of `CC(=O)Oc1ccc(-c2nc3c(C)cccc3c(=O)o2)cc1`, the inhibition is -7.63%.
As to `Cc1ccc2cc3cc(C(=O)N4CCCCCC4)oc3nc2c1`, the inhibition was 55.3% (active).
For the compound `O=C(CNC(=O)OCc1ccccc1)NC1CCCCNC1=O` (stereo not drawn), the inhibition was 4.12%.
Turning to `Cc1ccc(NC(=O)CN2CCc3ccccc3C2)cc1`, the inhibition is -5.44%.
For `COc1cc2c(cc1OC)C(C)N(S(=O)(=O)c1cnc(Cl)c(Cl)c1)CC2` (stereo not drawn), the inhibition is 7.13%.
`O=C(Cc1ccccc1)NNS(=O)(=O)c1ccc([N+](=O)[O-])cc1`: the inhibition was 3.61%.
As to `Cc1nc(-c2ccc([N+](=O)[O-])cc2)c(-c2ccccc2)o1`, the inhibition was -7.84%.
Turning to `O=C(NC(=S)N1CCN(Cc2ccccc2)CC1)c1ccccc1`, the inhibition is 2.02%.
Take `O=c1c(-c2ccccc2)coc2cc(O)ccc12`: the inhibition is 66.2% (active).
To `CCc1ccccc1OCC(=O)Nc1ccc(C)c(S(=O)(=O)N2CCCCCC2)c1` belongs 1.37%; to `COc1ccc(CN2CCOC2=O)cc1OC`, 0.943%.
As to `Cc1ccc(-n2cc3ccc([N+](=O)[O-])cc3n2)cc1`, the inhibition is 87.9% (active).
For `Cc1ccc(C2(C)NC(=O)N(CC(=O)Nc3ccccc3C(=O)N3CCCCC3)C2=O)cc1` (stereo not drawn), the inhibition was 12.4%.
As for `COc1ccc(OC)c2sc(NC(=O)C3COc4ccccc4O3)nc12` (stereo not drawn), the inhibition is -4.59%.
In the case of `CCC1(CC)NC(=O)N(Cc2nc3ccccc3s2)C1=O`, the inhibition was -4.41%.
Consider `Cc1occc1C(=O)Nc1cccc(Cn2cccn2)c1`, for which the inhibition was 8.79%.
To `CN(C)NC(=O)C(NC(=O)c1ccc(N)cc1)C12CC3CC(CC(C3)C1)C2` (stereo not drawn) belongs -0.0401%; to `COc1ccc(C2/C(=C(/O)c3ccc(OC(C)C)cc3)C(=O)C(=O)N2CCCN2CCOCC2)cc1` (stereo not drawn), -3.1%; to `c1ccc2[nH]c(-c3nc4ccccc4[nH]3)nc2c1`, 99.5% (active).
In the case of `COC(=O)[C@H](CC(C)C)NC(=O)N1CCCCC1C` (stereo partly drawn), the inhibition was 1.79%.
